Source: PubChem BioAssay (National Center for Advancing Translational Sciences (NCATS))
VACV Venus inh: vaccinia inhibition (Venus reporter); 0.46% of 330,000 active; Potency, µM (doses to about 36.5 µM), without a hit: at the highest dose activity change, negative = inhibition, most hits filed as inhibitors; Vaccinia virus Venus reporter expression, fluorescence; calls by dose curve; tested in A549 cells; note: potency is the fitted concentration of half-maximal effect; nearly all actives have a fitted effect of over 30% in size
Vaccinia mCherry: inhibitors of vaccinia virus infection (mCherry reporter signal); AID 720579; Vaccinia virus mCherry reporter infection, fluorescence; Potency, µM (top dose mostly 36.5 µM), for inactives: at the highest dose activity change, negative = inhibition, most hits filed as inhibitors; 0.63% of 310,000 active; calls by dose curve; tested in A549 cells; note: potency is the fitted concentration of half-maximal effect; nearly all actives have a fitted effect of over 35% in size
HCMV inh: human cytomegalovirus inhibition; AID 1259415; 4.5% of 410,000 active; HFF cells, HCMV-luciferase reporter, 72 h; active compounds read low; activity change, negative = inhibition, % at 57.5 µM; in the data active = activity change below about -60%; inconclusive = no clear call, values can overlap the other calls; inactive = above about -39%
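Two-dose cell screen: HFF monolayers treated with compounds and infected with luciferase-expressing HCMV at 1 PFU/cell, 72 h at 37C, then lysed for luciferase measurement.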
FMDV antiviral: foot and mouth disease virus antiviral activity. Potency, µM (highest dose often 57.9 µM), for inactives: at the highest dose activity change, negative = inhibition, usual class: inhibitors. AID 1159524. 1.2% of 410,000 active. FMDV antiviral cell-based qHTS; calls by dose curve; tested in HEK293T cells; note: read-out not given here; potency is the fitted concentration of half-maximal effect; nearly all actives have a fitted effect of over 45% in size
HCV inh: HCV inhibition | Potency, µM (titrated, usually from 41.8 µM), without a hit: at the top dose activity change, negative = inhibition, usual class: inhibitors | AID 651820 | Huh7.5.1 HCVcc-Cre infection, luciferase reporter, 44 h | 3.4% of 340,000 active; active = well fitted inhibition curve with a large enough effect; inconclusive = small, poorly fitted or top-dose-only effect, or another doubt; inactive = no such curve, though single readings can be large or run the other way; note: potency is the fitted concentration of half-maximal effect
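After 44 h co-culture of compound, cells and HCVcc-Cre (~0.5 moi), substrate is added for 15 min at room temperature and luciferase measured over 15 sec. Cells were seeded at 1,000/well and pre-cultured 4 h.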
* marks the source's active call; other numbers are inactive results. This is a sample that favours compounds with a hit; in the whole collection about 7.3% have one here. % is set by controls: 0 for no effect and ±100 for the full control effect.

CC[C@]1(c2ccccc2OC)ON(c2ccccc2C(F)(F)F)C1=O was read as VACV Venus inh inconclusive, Vaccinia mCherry -23%, HCMV inh -29, FMDV antiviral 22µM* and HCV inh inconclusive.
For CCC(=O)N1CC(=O)N2[C@H](C1)[C@@H](c1ccc(Br)cc1)[C@@H]2CO the results were HCMV inh 18.
For COc1ccccc1C(=O)Nc1ccc2c(c1)CCCN2C(=O)c1ccccc1 the results were VACV Venus inh -15%, Vaccinia mCherry -18%, HCMV inh inconclusive, FMDV antiviral -8% and HCV inh inconclusive.
For Cc1cc2nc(-c3cccc(NC(=O)c4cccc5ccccc45)c3)oc2cc1C the results were VACV Venus inh -8%, Vaccinia mCherry -19%, HCMV inh -7 and FMDV antiviral 0%.
For CC(C)(O)C#Cc1ccc(CN2CCc3nnc(CCNC(=O)c4ccco4)n3CC2)cc1 the results were VACV Venus inh -1%, Vaccinia mCherry -10% and FMDV antiviral 10%.
Screening CCN(CC)CCCNC(=O)c1cc(-c2ccc(Cl)c(Cl)c2)on1 returned VACV Venus inh inconclusive, Vaccinia mCherry inactive, HCMV inh 66, FMDV antiviral 0% and HCV inh 1.4µM*.
Screening Cc1cc2c(cc1C)NC(CC(=O)Nc1ccccc1)C(=O)N2 (configuration not stated) returned VACV Venus inh -7%, Vaccinia mCherry 1%, HCMV inh -100* and FMDV antiviral -1%.
For Cc1ccc(Cl)cc1N1CCN(CCN)CC1 the results were VACV Venus inh -21%, Vaccinia mCherry inconclusive, HCMV inh 1, FMDV antiviral 20% and HCV inh 10µM*.
Screening Cc1ccc(NC(=O)C2CCCN2S(=O)(=O)c2ccc3nc(-c4ccccc4)[nH]c3c2)cc1F (configuration not stated) returned VACV Venus inh -19%, Vaccinia mCherry -21%, HCMV inh -84* and FMDV antiviral inconclusive.
Screening Cn1c(-c2ccccc2)c[n+]2c1-c1ccccc1C2 returned VACV Venus inh -18%, Vaccinia mCherry inconclusive, HCMV inh inconclusive, FMDV antiviral 12% and HCV inh 11µM*.
`COc1ccccc1NC(=O)c1ccc(S(=O)(=O)N2CCCC2)cc1` gave VACV Venus inh -16%, Vaccinia mCherry 2%, HCMV inh 24, FMDV antiviral -17% and HCV inh -12%.
`CCc1ccc(-n2nc(CO)c(C(=O)NCc3ccccn3)n2)cc1` gave VACV Venus inh -2%, Vaccinia mCherry 4%, HCMV inh -6 and FMDV antiviral 12%.
COC(=O)c1cc2c(c3c4ccccc4n(S(=O)(=O)c4ccc(OC)cc4)c13)C(=O)N(Cc1ccco1)C2 was read as HCMV inh 132.
`CCOc1ccccc1N(CC(=O)Nc1ccccc1)S(=O)(=O)c1ccccc1` gave HCMV inh -98*, FMDV antiviral 10% and HCV inh -21%.
Screening O=C(Cn1nc(-c2ccccc2)c2cnc3ccccc3c21)Nc1ccccc1 returned VACV Venus inh 2%, Vaccinia mCherry 7%, HCMV inh 22 and FMDV antiviral -16%.
Screening Cc1cc(C)cc(NC(=O)c2sc3nc(-c4ccccc4)cn3c2C)c1 returned VACV Venus inh -23%, Vaccinia mCherry -6%, HCMV inh -13 and FMDV antiviral -9%.
Screening CCOc1ccc(/C=C/c2ccnc3ccccc23)cc1OCC returned VACV Venus inh -14% and Vaccinia mCherry -17%.
`CCC(=O)N1CC2(CN(C(=O)NC(C)C)C2)c2c(n(C)c3cc(OC)ccc23)[C@H]1CO` gave HCMV inh 15.
`O=C(Nc1cccc(C(F)(F)F)c1)c1ccc(-c2ccc(F)c(F)c2)c2ccoc12` gave VACV Venus inh inconclusive, Vaccinia mCherry inconclusive, HCMV inh -76* and FMDV antiviral -19%.
